Reference: PubChem BioAssay (Tox21)
A number with no mark means an inactive call. Where a call stands in place of a potency, no number is given. Active and inactive are the calls of the source. Calls come from the whole dose curve; as a rule, active = well fitted curve in the direction sought with a large enough effect in the repeat runs; inconclusive = weak or mixed curves; inactive = flat fitted curve, though single readings scatter.

test: qHTS assay to test for compound auto fluorescence at 460 nm (blue) in HEK293 cell free culture (AID 720681); conditions: cell-free medium, autofluorescence 405/460 nm (blue); series mostly up to 91.3 µM
From the text: U.S. Tox21 Program National Center for Advancing Translational Sciences [NCATS] NIH Chemical Genomics Center [NCGC] U.S. Environmental Protection Agency [EPA] National Institutes of Environmental Health Sciences [NIEHS] National Toxicology Program [NTP] U.S. Food and Drug Administration [FDA] Tox21 Assay Overview: Compound auto fluorescence often interferes with screening of the compound library against various biological targets and signaling pathways. Some of these compounds may have fluorophoric properties. Such properties may interfere with the assay outputs resulting in false positives and/or negatives. To decrease such complications and ensure the compound activities are relevant in terms of biological response, the Tox21 10K compound library was screened for auto fluorescence. From the fluorophores used as reporter signals in our screening assays, the auto fluorescence equivalencies of compounds against three fluorophores have been evaluated: Triamterene, Fluorescein and Rose Bengal sodium for blue, green and red fluorescence, respectively. The fluorescence intensities were measured using Excitation/Emission wavelengths at 405/460nm, 485/535nm and 540/590nm for blue, green and red labels, respectively. This assay includes the blue fluorescence data.
Tox21 Assay Protocol Summary: 5 uL of culture medium (DMEM containing 10% FBS) per well was dispensed into black wall/clear bottom 1536-well plates using a Multidrop Combi Dispenser (ThermoFisher Scientific, Waltham, MA). After 23 nL compound or DMSO vehicle was transferred into assay plate by a pintool work station (Kalypsys, San Diego, CA), fluorescence intensities in the assay plates were measured by an Envision (PerkinElmer, Shelton, CT) plate reader using three labels for measuring blue, green and red fluorescence at […] 460, 535 and 590nm respectively.
Potency is the fitted concentration of half-maximal effect.

| Compound | Potency | fluorescence, % of fluorescent control |
| --- | --- | --- |
| CCCCC/C=C/CC1CC(=O)OC1=O (stereo not given) | inactive | – |
| Cc1cc(OCCOCC[N+](C)(C)Cc2ccccc2)ccc1C(C)(C)CC(C)(C)C | inactive | – |
| COC(=O)[C@H]1[C@H]2C[C@@H]3c4[nH]c5cc(OC)ccc5c4CCN3C[C@H]2C[C@@H](OC(=O)c2cc(OC)c(OC)c(OC)c2)[C@@H]1OC | inactive | – |
| CCCOC(=O)c1cc(O)c(O)c(O)c1 | inactive | – |
| CC(=O)N[C@@H](CS)C(=O)O | inactive | – |
| C1COC(NC(C2CC2)C2CC2)=N1 | inactive | – |
| C/C=C/c1ccc(OCC)c(O)c1 | inactive | – |
| NC(N)=NC(=O)Cc1c(Cl)cccc1Cl | inactive | – |
| O=C(Nc1ccccc1SSc1ccccc1NC(=O)c1ccccc1)c1ccccc1 | inactive | – |
| Cc1cccc([N+](=O)[O-])c1C(=O)O | inactive | – |
| Nc1cc(Cl)c(-c2cc(Cl)c(N)cc2Cl)cc1Cl | inactive | – |
| CCCCOCCOC(=O)c1ccccc1C(=O)OCCOCCCC | inactive | – |
| O=C(O)CCc1ccccc1 | inactive | – |
| Nc1ccc(O)cc1 | inactive | – |
| O=C(O[C@@H]1Cc2c(O)cc(O)cc2O[C@@H]1c1cc(O)c(O)c(O)c1)c1cc(O)c(O)c(O)c1 | inactive | – |
| CC(=O)O[C@]1(C(C)=O)CC[C@H]2[C@@H]3C[C@H](C)C4=CC(=O)CC[C@]4(C)[C@H]3CC[C@@]21C | inactive | – |
| CCCCCC(=O)O[C@]1(C(C)=O)CC[C@H]2[C@@H]3CCC4=CC(=O)CC[C@]4(C)[C@H]3CC[C@@]21C | inactive | – |
| CCCCC(CC)COC(=O)CC(C(=O)OCC(CC)CCCC)S(=O)(=O)O (stereo not given) | inactive | – |
| Oc1c(Cl)cc(Cl)cc1Sc1cc(Cl)cc(Cl)c1O | inactive | – |
| O=C(O)c1cccc(C(=O)O)c1 | inactive | – |

| Compound | Potency | fluorescence, % of fluorescent control |
| --- | --- | --- |
| CCCCCCCCCCCC[N+](C)(C)C | inactive | – |
| O=C(Cl)c1cccc(C(=O)Cl)c1 | inactive | – |
| O=C(Oc1ccccc1)c1ccccc1O | inactive | – |
| CCCCCCCCCCCCCC[P+](CCCC)(CCCC)CCCC | inactive | – |
| Clc1ccc2c(c1)C(N1CCNCC1)=Nc1ccccc1O2 | inactive | – |
| CCC[C@H](N[C@@H](C)C(=O)N1[C@H](C(=O)O)C[C@@H]2CCCC[C@@H]21)C(=O)OCC | inactive | – |
| Cc1cc(Cc2cc(C)cc(C(C)(C)C)c2O)c(O)c(C(C)(C)C)c1 | inactive | – |
| CC(N)=O | inactive | – |
| CC(C)CCOCc1ccccc1 | inactive | – |
| CCCCCCCCCCCCCCCCCl | – | -0.061% [at 18.6 µM] |
| NNCCc1ccccc1 | inactive | – |
| Cc1ccc(-c2cc(C(F)(F)F)nn2-c2ccc(S(N)(=O)=O)cc2)cc1 | inactive | – |
| Oc1ccc(Cl)cc1Cc1cc(Cl)ccc1O | inactive | – |
| O=C(O)CP(=O)(O)O | inactive | – |
| OCCOCCN1CCN(C(c2ccccc2)c2ccc(Cl)cc2)CC1 (stereo not given) | inactive | – |
| CCN(CC)c1ccc2c(C)cc(=O)oc2c1 | 39.8 µM (active) | – |
| O=Cc1ccc(Cl)cc1 | inactive | – |
| Cc1cc(C2(c3cc(C)c(O)cc3C)OS(=O)(=O)c3ccccc32)c(C)cc1O | inactive | – |
| Cc1scc2c1N(C(=O)CN1CCN(C)CC1)c1ccccc1NC2=O | inactive | – |
| Cc1cccc2n[nH]nc12 | inactive | – |
